# Reference: PubChem BioAssay
# The source made the active and inactive calls.
# Experiment: FRG1 expression reporter modulators in myotubes – cell-based, C2C12 myotubes, firefly/Renilla luciferase, luminescence, FRG1 inhibition for FSHD, primary screen (AID 1084)
# Conditions: FRG1 promoter luciferase, higher = more signal, called active from +8 up or from −8 down
row,Compound,z-score
1,C[C@]1(C(=O)NCCN2CCOCC2)c2ccccc2C(=O)N(Cc2ccc(OC(F)(F)F)cc2)[C@H]1c1ccc(CO)cc1,-2.39 (inactive)
2,[N-]=[N+]=Nc1ccccc1[C@@H]1OC(c2ccc(OCCCO)cc2)=N[C@]1(CCS(=O)(=O)c1ccccc1)C(=O)NCCN1CCOCC1,1.2 (inactive)
3,CC(C)CN1C(=O)[C@@]2(Cc3ccccc31)c1ccccc1C(=O)N(Cc1ccccc1C(F)(F)F)[C@H]2c1ccc(CO)cc1,-1.04 (inactive)
4,C=CC[C@]1(C(=O)N(C)C)N=C(c2ccc(OCCCO)cc2)O[C@H]1c1ccccc1N=[N+]=[N-],1.52 (inactive)
5,COc1cc2c(cc1OC)CN(C(=O)[C@H]1[C@@H]3C(=O)O[C@@H](c4ccccc4)[C@@H](c4ccccc4)N3[C@@H](c3ccc(OCCO)cc3)[C@]13C(=O)Nc1ccc(C#CC4(O)CCCCCC4)cc13)CC2,-0.126 (inactive)
6,COCCCNC(=O)[C@@H]1c2ccccc2C(=O)N(Cc2ccccc2C(F)(F)F)[C@H]1c1ccc(CO)cc1,0.421 (inactive)
7,C=CC[C@]12N=C(c3ccc(OCCCO)cc3)O[C@H]1c1ccccc1N(C)C2=O,-1.14 (inactive)
8,CCCC[C@@H]1C[C@H]1[C@@H](NC(=O)c1cccnc1)c1ccc(-c2ccccc2)cc1,-0.781 (inactive)
9,C[C@@H]1ON(c2ccc(C(=O)OC(C)(C)C)cc2)[C@H](c2ccc(Br)cc2)[C@H]1C(=O)N1C(=O)OC[C@H]1Cc1ccccc1,0.002 (inactive)
10,CC(C)CCC[C@@H](C)[C@H]1CC[C@@]2(C)C3=C(CC[C@]12C)[C@@]1(C)CC[C@H](OC(=O)c2ccc(Br)cc2)C(C)(C)C1CC3 (stereo partly specified),-0.879 (inactive)
11,COc1cc2c(cc1O)C(C)N(Cc1cc3c(cc1Br)OCO3)CC2 (stereo unspecified),0.0288 (inactive)
12,COc1c(C)cc(-c2cc3c(c(Cc4ccccc4)n2)[Si](C(C)C)(C(C)C)OC3)cc1C,0.184 (inactive)
13,CN(C)CCCN1C(=O)[C@@]2(c3ccc([N+](=O)[O-])cc3)CC(=O)N(CC34CC5CC(CC(C5)C3)C4)[C@@H]2c2ccc(CO)cc21,0.0832 (inactive)
14,CO[C@H]1O[C@H](CO)[C@@H](OC(=O)Nc2ccc(C(F)(F)F)cc2)[C@H](OC(=O)Nc2ccc3c(c2)OCO3)[C@H]1OC(=O)Nc1ccc2c(c1)OCO2,6.45 (inactive)
15,NC(=O)NCC#Cc1ccc2c(c1)[C@]1(C(=O)N2)[C@H](C(=O)Nc2nc3ccccc3s2)[C@H]2C(=O)O[C@H](c3ccccc3)[C@H](c3ccccc3)N2[C@@H]1c1ccc(O)cc1,1.46 (inactive)
16,COCCOC(=O)N1C(=O)[C@@]2(c3cc(C#CC4(O)CCCCCC4)ccc31)[C@H](C(=O)N1CCCCCCC1)[C@H]1C(=O)O[C@H](c3ccccc3)[C@H](c3ccccc3)N1[C@@H]2c1ccc(OCCO)cc1,-3.21 (inactive)
17,COC(=O)[C@@]1(Cc2ccccc2)[C@H]2c3cc(C(=O)N4CCCC4)[nH]c3C[C@H]2CN1C(=O)c1ccccc1,0.535 (inactive)
18,CCOC(=O)[C@H]1C/C=C/C[C@H](C(=O)OCC)C(=O)O[C@H]2[C@@H](OC)O[C@H](CO)[C@@H](OC(=O)CCc3ccccc3)[C@@H]2OC1=O,-1.26 (inactive)

row,Compound,z-score
1,Cc1ccc(F)cc1S(=O)(=O)N[C@@H]1CCN(Cc2ccc(OC(C)C)cc2)C1,-1.22 (inactive)
2,COCCOC(=O)N1C(=O)[C@@]2(c3cc(C#CC4=CCCCC4)ccc31)[C@H](C(=O)N1CCN(c3ncccn3)CC1)[C@H]1C(=O)O[C@H](c3ccccc3)[C@H](c3ccccc3)N1[C@@H]2c1ccc(O)cc1,0.378 (inactive)
3,COC(=O)C1(Cc2ccccc2)C=C2C(=C(C(C)C)C(=O)C2C)CN1 (stereo unspecified),3.19 (inactive)
4,O=C1O[C@H](c2ccccc2)[C@H](c2ccccc2)N2[C@H]1[C@@H](C(=O)O)[C@]1(C(=O)Nc3ccccc31)[C@H]2c1ccc(O)cc1,1.28 (inactive)
5,COc1ccc(NC(=O)O[C@H]2[C@H](OC(=O)Nc3ccc4c(c3)OCO4)[C@@H](OC(=O)Nc3ccc4c(c3)OCO4)[C@@H](OC)O[C@@H]2CO)cc1,6.75 (inactive)
6,COc1c(C)cc(-c2cc3c(c(-c4ccccc4)n2)[Si](C(C)C)(C(C)C)OC3)cc1C,-0.577 (inactive)
7,C[C@@H](OCc1ccccc1)C1NC(=O)[C@@]23C(=O)N[C@@H](Cc4ccccc4)C2[C@H](C)[C@@]2(C)O[C@H]2C3/C=C/C/C=C\CNC(=O)CNC1=O (stereo partly specified),-0.0275 (inactive)
8,COc1ccc([Si](C)(C)[C@@H]2[C@@H](CC(=O)N3CCC[C@H]3CO)O[C@]3(C(=O)N(Cc4ccc(N5C(=O)c6cccc7cccc5c67)cc4)c4ccccc43)[C@H]2C)cc1,-1.5 (inactive)
9,CC1CC/C=C\[C@H]2OC34C=CCN(c5ccc6ccccc6c5)C(=O)[C@H]3N(C(CO)C(C)C)C(=O)[C@@H]4C2C(=O)O1 (stereo partly specified),0.718 (inactive)
10,COCCOC(=O)N1C(=O)[C@@]2(c3cc(C#CCC(C(=O)OC)C(=O)OC)ccc31)[C@H](c1ccc(OCCO)cc1)N1[C@H](c3ccccc3)[C@H](c3ccccc3)OC(=O)[C@H]1[C@@H]2C(=O)N1CCN(c2ncccn2)CC1,0.977 (inactive)
11,CCOC(=O)[C@H]1C/C=C/C[C@H](C(=O)OCC)C(=O)O[C@H]2[C@@H](OC)O[C@H](CO)[C@@H](OC(=O)Nc3ccc(OC)cc3)[C@@H]2OC1=O,2.18 (inactive)
12,O=C1O[C@@H](c2ccccc2)[C@@H](c2ccccc2)N2[C@@H](c3ccc(O)cc3)[C@]3(C(=O)Nc4ccc(C#CC5=CCCCC5)cc43)[C@@H](C(=O)N3CCN(c4ncccn4)CC3)[C@H]12,0.795 (inactive)
13,CCCCN1CC=CC23O[C@@H]4/C=C\CCC(C)OC(=O)C4[C@H]2C(=O)N(CCCCCCO)[C@@H]3C1=O (stereo partly specified),0.189 (inactive)
14,CCOC(=O)C[C@H]1[C@H](OC(=O)c2ccc(-c3ccccc3)cc2)[C@@H](NC(=O)c2ccc3ccccc3n2)c2cc(OCCCO)ccc2N1C(=O)c1ccccc1,-0.561 (inactive)
15,COc1ccc(NN2C(C(O)c3ccccn3)C=CC3C(=O)N(C4CCCCC4)C(=O)C32)cc1 (stereo unspecified),3.21 (inactive)
16,COc1cc(OC)c(C(O)C2C=CC3C(=O)N(c4ccccc4)C(=O)C3N2Nc2ccc(C#N)cc2)cc1Br (stereo unspecified),-0.647 (inactive)
17,COc1ccc([Si](C)(C)[C@H]2[C@H](CCn3cc([C@H](O)c4ccccc4)nn3)O[C@@]3(C(=O)N(Cc4ccc(N5CCOC5=O)cc4)c4ccccc43)[C@@H]2C)cc1,-1.58 (inactive)
18,CCCCC(CC)C(O)C1C=CC2C(=O)N(c3ccccc3)C(=O)C2N1Nc1ccc([N+](=O)[O-])cc1 (stereo unspecified),-1.62 (inactive)
